Test results reported in PubChem BioAssay AID2279 (Southern Research Specialized Biocontainment Screening …, 2010).
Measured potencies and affinities stand elsewhere. The source made the active and inactive calls. How the calls were made is not given here.

Assay: HIV-1 Env-mediated cell fusion inhibitors, dose response, CCR5-tropic Env (AID 2279)
Conditions: CCR5-tropic HIV-1 Env, reporter read-out; series mostly up to 50 µM

SMILES	outcome
CCOc1cc(/C=C2\SC(=S)N(C(C(=O)O)c3ccccc3)C2=O)ccc1O (configuration not stated)	inactive
CCc1nnc(NS(=O)(=O)c2ccc(NC(=S)NC(=O)/C=C/c3ccc(F)cc3)cc2)s1	inactive
Cc1ccc(-n2cccc2/C=C2/C(=N)N3C(=NC2=O)SN=C3S(C)(=O)=O)cc1Cl	inactive
COc1cc(OC)c2c(O)c3c(c(-c4c5c(c(O)c6c(OC)cc(OC)cc46)CO[C@@H](C)[C@H]5O)c2c1)[C@H](O)[C@H](C)OC3	inactive
CCOc1ccc(NC(=NCc2ccc3c(c2)OCO3)SC2CC(=O)N(c3ccc(C(=O)O)cc3)C2=O)cc1 (configuration not stated)	inactive
COc1ccc(-c2nn(-c3ccccc3)cc2/C=C\C(=O)Nc2ccc(C(=O)O)cc2)cc1	inactive
COc1ccc(/C=C2/SC(=S)N(CC(=O)O)C2=O)cc1OCc1ccc(Cl)cc1	inactive
CCCCCC(=O)Cc1cc(O)cc2c1C(=O)Oc1cc(O)c(C(=O)O)c(CCCCC)c1O2	inactive
Cc1c(CCC(=O)O)c(=O)oc2c(C)c3occ(-c4ccc(Cl)cc4)c3cc12	inactive
Cc1cc(N2C(=O)C(O)=C(C(=O)c3cc4ccccc4o3)C2c2ccc(Cl)cc2)no1 (configuration not stated)	inactive
COc1cc(Cl)cc(C(c2c(C(=O)O)[nH]c3ccccc23)c2c(C(=O)O)[nH]c3ccccc23)c1O	inactive
COc1ccc2c(c1)cc(C(=O)N/N=C/c1c(O)c(C(=O)O)cc3ccccc13)n2C	inactive
CCS(=O)(=O)C1=NN2C(=N)/C(=C\c3ccc(OS(=O)(=O)c4ccccc4)c(OC)c3)C(=O)N=C2S1	inactive
O=C(O)c1ccc(/C=N/NC(=O)c2ccc(CN3c4cccc5cccc(c45)S3(=O)=O)cc2)cc1	inactive
O=C(Nc1ccc(Br)cc1C(=O)O)c1ccc2c(c1)C(=O)N(Cc1ccccc1)C2=O	inactive
O=C(O)CSc1cc(C(=O)c2ccccc2O)cn2c(=O)c3c4c(sc3nc12)CCCC4	inactive
CCOC(=O)C1=C(C)N=c2s/c(=C/c3ccc(OCC(=O)O)cc3)c(=O)n2C1c1ccc(SC)cc1 (configuration not stated)	inactive
CCC(C)(C)C1CCc2c(sc(NC(=O)c3ccccc3C(=O)O)c2C#N)C1 (configuration not stated)	inactive
CCOC(=O)c1c(N2C(=O)Nc3cc(Cl)c(Cl)cc3N2O)sc2c1CCCCC2	inactive
CC(/C=C1\SC(=S)N(c2ccc(C(=O)O)cc2)C1=O)=C\c1ccccc1	inactive
CCCOc1ccc(C(=O)NNC(=S)NC(=O)c2cc(-c3ccc(Cl)cc3)nc3ccccc23)cc1	inactive
O=c1[nH]c(=S)[nH]c2c1C(c1ccc(Br)cc1)c1c([nH]c(=S)[nH]c1=O)O2	inactive
CCc1nnc(NS(=O)(=O)c2ccc(NC(=O)/C=C/c3ccccc3Cl)cc2)s1	inactive
O=C(O)C1Nc2ccc(Br)cc2C2C=CCC12 (configuration not stated)	inactive
O=C(O)CSc1cc(C(=O)c2cc(F)ccc2O)cn2c(=O)c3c(-c4ccccc4)csc3nc12	inactive
COc1ccc(C(=O)COC(=O)c2ccccc2NS(=O)(=O)c2ccc(O)c([N+](=O)[O-])c2)cc1	inactive
CC(C)c1ccc(OCC(=O)Nc2cccc(C(=O)Nc3ccccc3C(=O)O)c2)cc1	inactive
